Only some compounds are listed: those with a hit (about 6.1% of all), similar ones and a draw of the others.
VP16 counter: counter-screen for ROR gamma inhibitors: Gal4-VP16 reporter; Drosophila S2 Gal4-VP16 UAS-luciferase, luminescence, 20 h; Potency, µM (series often up to 53.6 µM), most hits filed as inhibitors; 310,000 compounds, 3.5% hits; AID 2546;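 also: Gal4-VP16 expression switched on by copper sulfate through the metallothionein promoter; nearly all actives have a fitted effect of over 50% in size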
RORgamma inh: ROR gamma (mouse) transcription inhibition; AID 2551; Potency, µM (titrated, usually from 53.6 µM), most hits filed as inhibitors; 310,000 compounds, 5.4% hits; Drosophila S2 Gal4-RORgamma UAS-luciferase reporter, 20 h; also: nearly all actives have a fitted effect of over 60% in size
Target sequence (P51450 whole entry, looked up, the tested form may be a part): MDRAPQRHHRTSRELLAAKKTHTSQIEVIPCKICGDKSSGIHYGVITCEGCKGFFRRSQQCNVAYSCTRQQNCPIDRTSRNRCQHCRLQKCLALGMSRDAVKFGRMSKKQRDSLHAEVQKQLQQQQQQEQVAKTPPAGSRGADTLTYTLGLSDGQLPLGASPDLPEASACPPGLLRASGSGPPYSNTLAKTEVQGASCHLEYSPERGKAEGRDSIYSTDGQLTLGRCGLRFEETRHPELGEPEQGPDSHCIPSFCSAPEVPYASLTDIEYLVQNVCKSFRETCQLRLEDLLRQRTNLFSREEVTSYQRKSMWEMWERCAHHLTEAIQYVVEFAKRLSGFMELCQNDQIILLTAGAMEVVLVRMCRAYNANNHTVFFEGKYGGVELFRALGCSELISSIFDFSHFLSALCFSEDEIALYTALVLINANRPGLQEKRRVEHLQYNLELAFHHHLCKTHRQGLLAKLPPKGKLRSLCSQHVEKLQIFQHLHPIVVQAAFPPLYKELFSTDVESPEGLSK
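A Gal4/UAS one-hybrid system in insect cells: metallothionein-promoter Gal4–ROR gamma fusion plus Photinus luciferase reporter. Copper sulfate 700 uM final, 20 hr ambient incubation, luminescent detection after 10 min with reagent.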
HepG2 tox: counter-screen for TGF-b inhibitors: cytotoxicity in HepG2 cells; HepG2 CAGA-GFP viability, ATP luminescence, 18 h; AID 588856; Potency, µM (series often up to 46.1 µM), usual class: cytotoxic; 410,000 compounds, 0.76% hits
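CellTiter-Glo luminescence gave cytotoxicity after 18 hours at 37 degrees C. The cells were HepG2 CAGA-GFP in 1% FBS DMEM, stimulated with 500 pg/mL TGF-beta after compound addition. %Activity was normalised to no-cell wells (complete cell-killing) and DMSO (no toxicity), and curves were fitted and classified.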
TGFb SMAD3 inh: blocks TGF-b signaling | 410,000 compounds, 1.2% hits | HepG2 CAGA-GFP TGF-b/SMAD3 reporter, GFP fluorescence, 18 h; TGF-beta stimulated, 500 pg/mL final | Potency, µM (titrated, usually from 46.1 µM), actives largely listed as inhibitors; also: nearly all actives have a fitted effect of over 65% in size
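HEPG2 CAGA-GFP, 1000 cells/well; 2 h settle, 37 C; cpd via pin tool; TGF-b 500 pg/mL final; 18 h, 37 C; GFP imaging ex488/em500-530; %Activity normalised to -TGF-b and +DMSO controls; CRC fit, curve class.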
S2 tox: viability counter-screen for ATXN expression inhibitors. S2 cells (HEK-293 line with an ATXN2-luciferase reporter) viability, CellTiter-Fluor protease fluorescence, 24 h. 400,000 compounds, 0.49% hits. Potency, µM (doses to about 56.7 µM), usual class: cytotoxic; also: nearly all actives have a fitted effect of over 40% in size
ATXN2 expr inh: reduces ATXN2 reporter expression in HEK-293 cells | HEK-293 ATXN2-luciferase reporter, luminescence, 24 h | Potency, µM (top dose mostly 57 µM), hits mostly inhibitors | 360,000 compounds, 0.72% hits; also: nearly all actives have a fitted effect of over 55% in size
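qHTS (up to 57 uM final) was run with 24 h compound exposure of reporter cells at 37 °C. Each well was multiplexed: SteadyGlo luminescence measured ATXN2-luciferase expression after a fluorogenic Gly-Phe-AFC viability readout (25 uM final).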
Hits are given with their value; ! = not confirmed by another sample; [ ] = remark or other dose. Calls follow the shape of the dose curve; as a rule, active = well fitted curve in the direction sought with a large enough effect; inconclusive = small, poorly fitted or top-dose-only effect, or another doubt; inactive = no such curve, though single readings can be large; an effect the other way counts as inactive or inconclusive.

`CCC(Sc1ccc2nnc(-c3ccc(F)cc3)n2n1)C(=O)OC` (configuration not stated) gave VP16 counter inactive, RORgamma inh 20µM, HepG2 tox inactive, TGFb SMAD3 inh inactive, S2 tox inactive and ATXN2 expr inh inactive.
For Cc1cccc(NC(=O)CSc2nc(C3CCCC3)nc3c2c(=O)n(C)c(=O)n3C)c1C the results were HepG2 tox inactive, TGFb SMAD3 inh inactive, S2 tox inactive and ATXN2 expr inh inactive.
`O=c1cc(-c2ccccc2)n2c(SCc3ccc([N+](=O)[O-])cc3)nnc2[nH]1` gave HepG2 tox inactive and TGFb SMAD3 inh inactive.
`Fc1cccc(NC(=S)N2CCCC2)c1` gave VP16 counter inconclusive, RORgamma inh inactive, HepG2 tox inactive, TGFb SMAD3 inh inactive, S2 tox inactive and ATXN2 expr inh inactive.
Screening CCOC(=O)c1ccc(NC(=O)CCc2nc(-c3ccc(C)cc3)no2)cc1 returned VP16 counter 7.9µM, RORgamma inh inconclusive, HepG2 tox inactive, TGFb SMAD3 inh inactive, S2 tox inactive and ATXN2 expr inh inactive.
`COc1ccc(C(=O)OCCc2ccc(O)cc2)cc1` gave VP16 counter 13µM, RORgamma inh 7.1µM, HepG2 tox inactive, TGFb SMAD3 inh inactive, S2 tox inactive and ATXN2 expr inh inactive.
Screening COCCOC(=O)C1=C(C)N(c2ccccc2)C(=S)NC1c1ccccc1C(F)(F)F (configuration not stated) returned VP16 counter inconclusive, RORgamma inh 17.8µM, HepG2 tox inactive, TGFb SMAD3 inh inactive and S2 tox inactive.
For COc1cccc(C(=O)Oc2c(Br)cc(Br)cc2/C=N/NC(=O)c2cc(C)[nH]n2)c1 the results were VP16 counter 22.4µM, RORgamma inh inactive, HepG2 tox inactive and TGFb SMAD3 inh inactive.
Screening CCn1c(Sc2ccc([N+](=O)[O-])cn2)nnc1-c1ccco1 returned VP16 counter inconclusive, RORgamma inh 10µM, HepG2 tox inactive, TGFb SMAD3 inh inconclusive, S2 tox inactive and ATXN2 expr inh inactive[11.3 µM].
`Nc1ccc2oc(-c3cc(Br)ccc3Cl)nc2c1` gave VP16 counter inactive, RORgamma inh inactive, HepG2 tox inactive, TGFb SMAD3 inh inconclusive, S2 tox inconclusive and ATXN2 expr inh inactive.
Screening Cc1cccc(C(=O)Nc2cccc(C(=O)OCc3cc(=O)n4c5c(sc4n3)CCCC5)c2)c1 returned HepG2 tox inactive and TGFb SMAD3 inh inactive.
Screening O=C(CSc1c2c(nc3cc(Cl)ccc13)CCCC2)NCc1ccccc1Cl returned HepG2 tox inactive and TGFb SMAD3 inh inconclusive.
For COc1ccc(-c2cnn3cc(-c4cccc(Cl)c4)cnc23)cc1 the results were VP16 counter inactive, RORgamma inh inactive, HepG2 tox inactive, TGFb SMAD3 inh inactive and S2 tox inactive.
Screening CCc1c(O)cc(O)c(C(=O)c2ccc(OCCN3CCOCC3)c(OC)c2)c1CC(=O)N(CCOC)CCOC returned ATXN2 expr inh 1.09µM.
CCC/C=C/c1ccc(CN2C(CC(C)C)C(=O)N(Cc3cn(Cc4ccco4)nn3)CCS2(=O)=O)cc1 (configuration not stated) was read as HepG2 tox inactive, TGFb SMAD3 inh 16µM, S2 tox inconclusive and ATXN2 expr inh inconclusive.
`COc1ccc(-c2noc(CSc3nnc(Cc4ccccc4)n3-c3ccc(F)cc3)n2)cc1` gave HepG2 tox inactive, TGFb SMAD3 inh 16µM and ATXN2 expr inh inconclusive.
`O=C(N/N=C\c1ccc(COc2ccc([N+](=O)[O-])cc2)o1)c1ccc(Cl)cc1` gave VP16 counter inconclusive, RORgamma inh 13µM, HepG2 tox inactive, TGFb SMAD3 inh inactive, S2 tox inactive and ATXN2 expr inh inactive.
Screening CNC(=S)NCCC(c1ccccc1)c1ccccc1 returned VP16 counter inconclusive, RORgamma inh 7.08µM, HepG2 tox inactive, TGFb SMAD3 inh inactive, S2 tox inactive and ATXN2 expr inh inactive[11.3 µM].
For O=C(Nc1ccncc1)c1cc(F)cc(F)c1 the results were VP16 counter 25µM, RORgamma inh inconclusive, HepG2 tox inactive, TGFb SMAD3 inh inactive, S2 tox inactive and ATXN2 expr inh inactive.
For CCNc1sc(C(=O)c2cccs2)c(N)c1-c1nc2ccccc2s1 the results were VP16 counter 7.9µM, RORgamma inh inconclusive, HepG2 tox inactive, TGFb SMAD3 inh inactive, S2 tox inactive and ATXN2 expr inh inactive.
`CCc1ccc2oc(-c3cc(N)cc(C)c3O)nc2c1` gave VP16 counter 8.9µM, RORgamma inh inconclusive, HepG2 tox inactive, TGFb SMAD3 inh inactive, S2 tox inactive and ATXN2 expr inh inactive.
CCOCCCn1c(=N)c(C(N)=S)cc2c(=O)n3cccc(C)c3nc21 was read as VP16 counter 14.1µM, RORgamma inh inactive, HepG2 tox inactive, TGFb SMAD3 inh inactive and ATXN2 expr inh inactive.
`Cc1cc2c(cc1S(=O)(=O)CCC(=O)N1CCN(c3ccccc3)CC1)OCC(=O)N2` gave HepG2 tox inactive, TGFb SMAD3 inh inactive, S2 tox inactive and ATXN2 expr inh inactive.
`CN1CCN(C(c2ccc(Cl)cc2Cl)c2sc3nc(-c4ccco4)nn3c2O)CC1` (configuration not stated) gave HepG2 tox inactive, TGFb SMAD3 inh inactive, S2 tox inactive and ATXN2 expr inh inactive.
Screening CCC(=O)OCCNc1cc(Sc2nc3ccccc3[nH]2)c2nonc2c1[N+](=O)[O-] returned VP16 counter 4.47µM, RORgamma inh 3.16µM, HepG2 tox inactive, TGFb SMAD3 inh inactive, S2 tox 28.2µM and ATXN2 expr inh 28.2µM.
Cc1ccc2nc(-c3cc(-c4ccccc4)no3)cn2c1 was read as VP16 counter 4µM, RORgamma inh 1.4µM, HepG2 tox inactive, TGFb SMAD3 inh inactive, S2 tox inactive and ATXN2 expr inh 3.5µM.
Cc1nn(CCC(=O)Nc2cc(F)ccc2F)c(=O)c2nn(-c3ccccc3)c(C)c12 was read as HepG2 tox inactive, TGFb SMAD3 inh inactive, S2 tox inactive and ATXN2 expr inh inactive.
Screening CN1/C(=C\C=N\NC(=O)c2ccc(O)cc2)C(C)(C)c2ccccc21 returned VP16 counter 2.51µM, RORgamma inh 4.47µM, HepG2 tox inactive, TGFb SMAD3 inh inactive, S2 tox inconclusive and ATXN2 expr inh inactive.
`CCCCN(C)CC(O)Cn1cc(/C=C/C(=O)c2ccc(OC)c(OC)c2)c2ccccc21` (configuration not stated) gave HepG2 tox inactive, TGFb SMAD3 inh inconclusive and ATXN2 expr inh 22µM.
Screening COc1ccc2c(c1)-c1nc(-n3ncc(C(=O)NC(C)(C)CO)c3C3CC3)ncc1CC2 returned S2 tox inactive.
`CCOC(=O)Cc1ccc(NC(=O)NCc2cccn2Cc2ccccc2)cc1` gave HepG2 tox inactive, TGFb SMAD3 inh inactive, S2 tox inactive and ATXN2 expr inh inactive.
Cc1ccccc1CNC(=O)C(C)n1nc(C)n2c(cc3occc32)c1=O (configuration not stated) was read as HepG2 tox inactive.
